Bioassay records: PubChem BioAssay, several laboratories
APP 5UTR inh: APP translation inhibition; SH-SY5Y APP 5'UTR-luciferase reporter, luminescence; inhibition, % at 2 µM; actives 0.82% (n = 190,000); AID 1285;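 active means inhibition above a set limit, derived from the sample mean plus 3 SD, cut at about 45% in these data; inconclusive means one replicate passes the limit while the other fails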
IEC-6 tox: counter-screen for KLF5 inhibitors: cytotoxicity in IEC-6 cells. inhibition, % at 5 µM. AID 1825. IEC-6 cytotoxicity, luminescence viability. actives 0.78% (n = 290,000); in the data active means inhibition above about 22%
KLF5 inhibitor: suppresses KLF5 promoter-driven expression. DLD-1 KLF5 promoter-luciferase reporter, luminescence. inhibition, % at 5 µM. actives 0.23% (n = 290,000). AID 1700;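 active means inhibition above a per-plate limit of that plate's mean compound inhibition plus 3 SD, cut at about 60% in these data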;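 further: higher means less KLF5 promoter-driven luciferase light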
aSyn UTR inh: MLPCN primary screen, SNCA 5' untranslated region. alpha-synuclein 5'UTR reporter, inhibitor activity. actives 0.82% (n = 300,000). AID 1813. inhibition, % (tested at 7.5 µM); in the data active means inhibition above about 60%; inconclusive means no clear call, values can overlap the other calls;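 further: H4 neuroglioblastoma cells stably carrying SNCA 5'UTR luciferase fusion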
BaF3 parental: parental Ba/F3 viability inhibition as JAK2V617F counter-screen; CellTiter-Glo ATP luminescence; inhibition, % at 5.6 µM; actives 1.1% (n = 220,000); AID 1486;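 active means inhibition above a per-campaign cutoff, the mean inhibition of all tested compounds plus 3 SD, cut at about 27% in these data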
Ba/F3 V617F tox: loss of viability in JAK2V617F-driven Ba/F3 cells. Ba/F3 EpoR-JAK2V617F viability, ATP luminescence. inhibition, % at 5.6 µM. actives 1.1% (n = 220,000). AID 1446;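 active means inhibition above the campaign mean plus 3 SD over all tested compounds, cut at about 24% in these data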;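 further: cytokine-independent growth of Ba/F3 cells driven by EpoR plus mutant JAK2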
Each line names hits and unclear results; the compound was inactive in the other large screens. Shown are actives, neighbours in structure and some others; about 2.1% of the full set was active somewhere.

CCOC(=O)CS(=O)(=O)c1nc(-c2ccc(F)cc2)cc(C(F)(F)F)n1	APP 5UTR inh 60.7
COc1cc(C(=O)NC2CCCc3ccccc32)cc(OC)c1OC (configuration not stated)	none (no result: APP 5UTR inh, BaF3 parental, Ba/F3 V617F tox)
CN(C)S(=O)(=O)c1ccc(-c2csc(N/N=C/c3ccco3)n2)cc1	none (no result: APP 5UTR inh)
CC(=O)n1cc(CO)c2ccccc21	none (no result: APP 5UTR inh, BaF3 parental, Ba/F3 V617F tox)
Nc1nonc1C(=O)NCCNCc1cc(Br)ccc1OCc1ccccc1F	BaF3 parental 51, Ba/F3 V617F tox 24
Cc1cccc(-n2ncc3c(N(CCO)CCO)ncnc32)c1	none
CCS(=O)(=O)CCSc1nc2ccccc2s1	none
CCCCCCCC#Cc1ccccc1/C=N/S(=O)c1ccc(C)cc1 (configuration not stated)	BaF3 parental 38 (no result: aSyn UTR inh)
Cc1cc(C)c(OCCCCCn2ccnc2)c(C)c1	none (no result: APP 5UTR inh, BaF3 parental, Ba/F3 V617F tox)
COC(=O)c1ccc2c(c1)C(C)(C)C(/C=C/c1ccc(O)cc1)=[N+]2C	aSyn UTR inh 119.3, BaF3 parental 29.0
CC(C)COC(=O)/C(C#N)=C/c1cn(Cc2ccccc2)c2ccccc12	aSyn UTR inh 80
CC(C)c1ccc(-c2nc3ccccc3s2)cc1	aSyn UTR inh 98.5 (no result: APP 5UTR inh)
O=C(Nc1ccc([N+](=O)[O-])cc1)c1ccc(S(=O)(=O)N2CCCC2)cc1	none (no result: APP 5UTR inh, BaF3 parental, Ba/F3 V617F tox)
N#Cc1cnn2c1nc(N1CCCCC1)c1ccccc12	aSyn UTR inh 64
Cc1ccc(S(=O)(=O)Nc2c(C)cc(C)nc2Cl)cc1	none (no result: APP 5UTR inh, BaF3 parental, Ba/F3 V617F tox)
Cc1ccc(C(=O)c2ccc(O)cc2)cc1C	none (no result: aSyn UTR inh)
C=CC[n+]1c(-c2ccc(C)cc2)csc1Nc1ccc(NC(C)=O)cc1	APP 5UTR inh 50, aSyn UTR inh 100
C/C(=C\C(=O)c1ccc(Cl)cc1)Nc1ccc(N2CCOCC2)cc1	BaF3 parental 28, Ba/F3 V617F tox 33
Nc1ccc2nc3c(c(Cl)c2c1)CCCC3	BaF3 parental 63 (no result: APP 5UTR inh)
COc1cc(/C=C/c2ccc(O)cc2)cc(OC)c1	none (no result: APP 5UTR inh)
CCCNS(=O)(=O)c1ccc(OCC(=O)NCC2CCCO2)cc1 (configuration not stated)	none (no result: APP 5UTR inh, BaF3 parental, Ba/F3 V617F tox)
Cc1cc(OC(=O)c2ccccc2F)c([N+](=O)[O-])c(=O)[nH]1	none (no result: APP 5UTR inh, BaF3 parental, Ba/F3 V617F tox)
CC(C)n1c(CN(C)Cc2ccccc2)nc2c1c(=O)n(C)c(=O)n2C	aSyn UTR inh 64.3 (no result: APP 5UTR inh, BaF3 parental, Ba/F3 V617F tox)
Cc1ccc(NC(=O)CN2C(=O)C3C4C=CC(C4)C3C2=O)cc1S(=O)(=O)N(C)C (configuration not stated)	APP 5UTR inh 54.9
CC(=O)C(C)n1c(CN(C)Cc2ccccc2)nc2c1c(=O)n(C)c(=O)n2C (configuration not stated)	none (no result: APP 5UTR inh, BaF3 parental, Ba/F3 V617F tox)
COc1ccc(N(C(=O)c2snc(C(N)=O)c2N)C(C(=O)NC2CCCCC2)c2ccc(C)o2)cc1 (configuration not stated)	none (no result: APP 5UTR inh, BaF3 parental, Ba/F3 V617F tox)
CC1(C)N=C(N)N=C(N)N1c1cccc(CN)c1	BaF3 parental 58, Ba/F3 V617F tox 61 (no result: APP 5UTR inh)
Cc1ccc2nc(NNC(=O)c3ccc(S(=O)(=O)N4CCc5ccccc5C4)cc3)sc2c1	APP 5UTR inh 58, aSyn UTR inh 96
Nc1ccccc1-c1nc2ccccc2[nH]c1=O	none (no result: APP 5UTR inh, BaF3 parental, Ba/F3 V617F tox)
COc1cc2c(cc1OC)C(c1ccc3c(c1)OCO3)C1=C(CC(C)(C)CC1=O)N2 (configuration not stated)	none
CN(C)C(CNC(=O)C1CCN(C(=O)/C=C/c2ccccc2)CC1)c1ccccc1 (configuration not stated)	none (no result: APP 5UTR inh, BaF3 parental, Ba/F3 V617F tox)
Cc1cccc2sc(N(CCCN(C)C)C(=O)CCc3ccccc3)nc12	aSyn UTR inh 62
O=[N+]([O-])c1cc(O)c2ncccc2c1	aSyn UTR inh 70
C#CC[N+](C)(C)C(C#Cc1ccccc1)CC=C (configuration not stated)	BaF3 parental 48, Ba/F3 V617F tox 26
CCCN1CCC(NC(=O)Cc2cccc(C)c2)CC1	none (no result: APP 5UTR inh, BaF3 parental, Ba/F3 V617F tox)
CC(C)c1ccc2[nH]c(O)c(N=NC(=O)c3cccc(S(=O)(=O)Nc4ccc(Cl)cc4)c3)c2c1	aSyn UTR inh 79.4
CCC(NC(=O)Nc1cc(C)on1)(C(F)(F)F)C(F)(F)F	none (no result: APP 5UTR inh)
O=C(Nc1ccc(CN2CCCCC2)cc1)Nc1ccccc1Cl	BaF3 parental 59
C/C(=C\C(=O)c1ccc(Br)cc1)Nc1ccc(Cl)cc1	BaF3 parental 92
Cc1cnc(C(=O)OCC(=O)NC(C)C)cn1	BaF3 parental 51.3
Cc1ccc(-c2cc(C(=O)Nc3cc(C)on3)c3ccccc3n2)cc1	none
COc1cc(NS(=O)(=O)c2ccc(NC(=S)NC(=O)CC(C)C)cc2)nc(OC)n1	APP 5UTR inh 54.5
COc1ccc(/C=C2/C(=O)OCc3cc(OC)c(OC)cc32)cc1	APP 5UTR inh 82, IEC-6 tox 26, BaF3 parental 28, Ba/F3 V617F tox 57
Nc1ccc(NC(=O)NC2CCCCC2)cc1[N+](=O)[O-]	none
O=C(Nc1nc2ccccc2s1)C1CCCO1 (configuration not stated)	BaF3 parental 95
COC(=O)CSC1=C(C#N)C(c2ccc(F)cc2)CC(=O)N1 (configuration not stated)	BaF3 parental 42.8
S=C(c1ccc(-c2ccccc2)cc1)N1CCOCC1	aSyn UTR inh 64 (no result: APP 5UTR inh, BaF3 parental, Ba/F3 V617F tox)
CN1CCN(c2ccc(C(=O)c3ccc(Br)cc3)cc2[N+](=O)[O-])CC1	none
O=C(CSc1n[nH]c(-c2ccccn2)n1)Nc1ccc(F)cc1	aSyn UTR inh 73 (no result: APP 5UTR inh, BaF3 parental, Ba/F3 V617F tox)
Cc1ccc(C(=O)/C=C/Nc2ccccn2)cc1	aSyn UTR inh 75
CCC(C)NC(=S)Nc1ccc(C(=O)OC)cc1 (configuration not stated)	BaF3 parental 50
COc1cc([C@@H]2c3cc4c(cc3[C@@H](NC3CCN(Cc5ccccc5)CC3)[C@H]3COC(=O)[C@H]23)OCO4)cc(OC)c1O	aSyn UTR inh 103 (no result: APP 5UTR inh, IEC-6 tox, KLF5 inhibitor, BaF3 parental, Ba/F3 V617F tox)
CC(C)c1ccccc1NC(=O)COC(=O)CCN1C(=O)/C(=C\C=C\c2ccccc2)SC1=S	aSyn UTR inh 73
CCn1nc(C)c(CN2CCCC(CNS(=O)(=O)c3ccc(OC)cc3)C2)c1C (configuration not stated)	none (no result: APP 5UTR inh, BaF3 parental, Ba/F3 V617F tox)
COc1c([N+](=O)[O-])cc(C(=O)NNC(=O)c2ccc(C)cc2)cc1[N+](=O)[O-]	none (no result: APP 5UTR inh, BaF3 parental, Ba/F3 V617F tox)
